The supplement of paper PMC10681739

Target: T1, ETS1 (UniProt P14921)
T1 sequence: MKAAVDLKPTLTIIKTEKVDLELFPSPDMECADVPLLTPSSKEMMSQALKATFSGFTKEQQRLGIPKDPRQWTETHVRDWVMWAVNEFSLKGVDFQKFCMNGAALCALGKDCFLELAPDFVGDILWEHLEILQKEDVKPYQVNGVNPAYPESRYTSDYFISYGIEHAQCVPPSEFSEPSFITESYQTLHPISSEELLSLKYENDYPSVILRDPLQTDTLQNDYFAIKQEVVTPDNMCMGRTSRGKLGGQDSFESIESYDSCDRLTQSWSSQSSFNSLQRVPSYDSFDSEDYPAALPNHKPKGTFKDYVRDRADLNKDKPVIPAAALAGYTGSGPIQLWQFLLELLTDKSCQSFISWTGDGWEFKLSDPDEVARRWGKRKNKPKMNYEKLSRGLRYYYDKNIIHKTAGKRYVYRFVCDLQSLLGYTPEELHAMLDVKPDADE
Assay: ETS1 binding intensity (PBM fluorescence) in presence of RUNX1, normalised to ETS1-only experiment (arbitrary fluorescence units); higher = stronger binding
Conditions: ETS1 concentration 1 nM; RUNX1 concentration 25 nM

Sequence | ETS1 binding intensity
ACAGGTTCAGGAAGCGGCCGTGGTTGTTAGTGGTGT | 639
CTGCAGACAGGAGGATGTGGGCTTGCGCGCAAACAG | 745
CGGCACCCTCCTTCCTCCCTGCCAACCGCCTCCACC | 696
TGGGCACGGGAGGAAGAGGCTGGGTGGTAAACAGGA | 494
AAAACGCGGAAATACGGTGGCTGCGGCCCGCGGGCA | 573
GCGCACACATGCTTCCTGTGGTGACTGGGCGCTTCA | 512
GGTGTTAGTAGTCAAGGAAGTGGTCACCCTTGACAG | 2150
AGTTTCTCCAGGAAGCGCTGAGGTTTTCTCAGAAGT | 1160
GCTAAAGGAAGCTCTGTACAGCTGTGGTAAGGTGGC | 792
